The source of these data is the supplement of paper PMC6555819.

The first experiment relates to PPARg:RXRa 270nM:90nM, anti-RXR (NR concentration 270 nM, RXRa partner concentration 90 nM). Briefly: PBM binding z-score (relative to random genomic background probes); higher = stronger binding; sequences stand for … in GC…GCGATTGACAGCGTAGAATGAAGG
In short, it runs like this: (§1)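 Binding z-scores take random background probes as their reference. They come from custom Agilent 4×180K protein-binding microarrays incubated 1 h with ligand-free nuclear receptor dimers, with antibodies against each partner (one per run) detecting binding. Scanned fluorescence was regression-normalized.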
As to TTACTAAGGTGAAAGGTCGTTGATGCACGCCTTG, the PBM binding z-score turned out to be 8.57.
TCATATAAGTAAATGCTAGGTGAAAGTCCGATCT returned a PBM binding z-score of 2.49.
CGTCCAAGGTCAAAGGTCAGTGGAGAGATGACGG returned a PBM binding z-score of 9.05.
The sequence GGAACGAGGGCAAAGTTGCTAGCATCTGTCGACG yielded a PBM binding z-score of 5.03.
CCTGCTAGGTGAATGGTCAGCTAAAGCAGCTCGC registered a PBM binding z-score of 4.11.
Consider CGTCAAAGTTCAATTAAGGTAACGTAAAGCACGC, for which the PBM binding z-score was 4.67.
In turn, ACTATTAGTTAACTTAGGGCAACCGATACGACGC returned a PBM binding z-score of 0.361.
Turning to TCTGCTTGGTCAGTTGGTCAGCTAACGAGCTGCC, the PBM binding z-score was determined as 0.771.
CCTAATGGGCCAAGGTCATTGATCAGTCAAAGCA had a PBM binding z-score of 3.
On to ACTGGGAGGACAAAGGTCAGAGCTACGCCAGTGA, for which the PBM binding z-score is 7.23.
GCGACTGGGGCAAAGCAGGTTACCAAAAGGTTGG came in with a PBM binding z-score of 1.55.
For the sequence TCATATAGGTAAAGGTGAAAATCGAACGATATGA, the PBM binding z-score was 4.4.
For ATCTCTAGGTAACAAGTACAGTGAAAGAGAGGAC, the PBM binding z-score was 1.36.
Same read-out and setting: with CCTCGGTGGACAGAAGGTCAGAGCTGTCCGCTTT the figure was 2.42; with GCTGCTAGGTCAGCTGATGGTCAGCTAAAGCTCG, 1.01; with ACTAGTTCGTCAGCTGAGGTCACACACAATTCGG, 2.28.
In the case of CCTACTGGGCCAAGAAAGGTCATTGATTCAGTGA, the PBM binding z-score was found to be 3.17.
On the same count and under the same terms, with TCTGCTAGGACAGTTGGTCAGCTAACGAGCTGCC the figure was -0.161.

For a further experiment, the system named is PPARg:RXRa 30nM:10nM, anti-RXR (NR concentration 30 nM, RXRa partner concentration 10 nM). The description is as above. An outline of the steps: as §1
In turn, CCTAGCAGGCCAGGGTCACACAAGCATTTCGCTT yielded a PBM binding z-score of 0.18.
Turning to ATATGTAGGTTATGGGGTCATTCAGTTTGCGCAT, the PBM binding z-score came out at 5.67.
For the sequence ACTATTACTTGAGACGAGGGCAACCGATAGGTTG, the PBM binding z-score turned out to be 0.448.
Same read-out and setting: with CCTACTGGGCCATCAAGTCATTGATATCAACGTT the figure was 0.283.
In turn, TCATAAAGGTAAAGGTGAAAGTCGAACGATATGA registered a PBM binding z-score of 5.07.
Consider TCTGCTAGTTCAGTTGGTCAGCTAACGAGCTGCC, for which the PBM binding z-score was determined as 1.27.
Same read-out and setting: next, TCATATATGTAAACAGGTGAAAGTCCGTAAGTTA: 3.81; ATTTCTAGGTAACCAAGTTCAGTGAATGCCGAAC: 0.773; ACTAGTTGGTCAGCTGACGTCACACACAATTCGG: -0.0374.
ACAGAAAGGTGAGTGAAGGTAACTCAGCTGGACG came in with a PBM binding z-score of 0.0865.
With TCTAGTTGGTCACGGAGCTCACACACGACGGGTA, the PBM binding z-score worked out at 2.94.
The sequence ATCTCTAGGTAACCATGTTCAGTGAATGCCGAAC gave a PBM binding z-score of 0.044.
In turn, AGTCAAAGTTCATCTAGGAAACGTAAGATATGCT showed a PBM binding z-score of 3.53.
The same measure, in the same setting: next, TCTATTAGTTGAAGGGCAACCGCCGAGTCCGTTT: 3.81.
Consider TCAGATAGGTAAACAGGTGAAAGTCCGTAAGTTA, for which the PBM binding z-score is 4.02.
Same read-out and setting: next, CCGACTGGGGCATAAGGGTACCATAAGCCAGCCC: -0.296; ATATCTAGGTTAAGGGTCATTCAGGTTGGTTCGC: 10.8.
For TGTTGTAGATCAATAGAGGTTAAGAAAGTGCGCT, the PBM binding z-score was found to be 0.473.
CCTAGTGGGTCAAGGTCACACACGCTATAGGTAC showed a PBM binding z-score of 5.3.
On to ACTATGAGTTGACTTAGGGCAACCGATACGACGC, for which the PBM binding z-score was determined as 0.371.
GCTGCTAGGTCAATTGATGGTCAGCTAAAGCTCG came in with a PBM binding z-score of -0.0907.
Consider CCTACTGGGCCATTCAGAGGTCATTGGTCATATG, for which the PBM binding z-score came out at 1.1.
The same measure, in the same setting: with TTACTAAGGTGAAAGGTCGTTGATGCACGCCTTG the figure was 8.09; with TCATATAAGTAAATGCTAGGTGAAAGTCCGATCT, 4.34; with CGTCCAAGGTCAAAGGTCAGTGGAGAGATGACGG, 8.08.
Regarding GGAACGAGGGCAAAGTTGCTAGCATCTGTCGACG, the PBM binding z-score stood at 2.76.
Same read-out and setting: with CCTGCTAGGTGAATGGTCAGCTAAAGCAGCTCGC the figure was 2.1.
The sequence CGTCAAAGTTCAATTAAGGTAACGTAAAGCACGC displayed a PBM binding z-score of 1.7.
Take ACTATTAGTTAACTTAGGGCAACCGATACGACGC: the PBM binding z-score turned out to be 0.616.
The same measure, in the same setting: with TCTGCTTGGTCAGTTGGTCAGCTAACGAGCTGCC the figure was 1.04; with CCTAATGGGCCAAGGTCATTGATCAGTCAAAGCA, 0.651.
The sequence ACTGGGAGGACAAAGGTCAGAGCTACGCCAGTGA returned a PBM binding z-score of 5.7.
Take GCGACTGGGGCAAAGCAGGTTACCAAAAGGTTGG: the PBM binding z-score was -0.194.
Still for that read-out and setting: next, TCATATAGGTAAAGGTGAAAATCGAACGATATGA: 4.25; ATCTCTAGGTAACAAGTACAGTGAAAGAGAGGAC: 0.696; CCTCGGTGGACAGAAGGTCAGAGCTGTCCGCTTT: -0.194.
For the sequence GCTGCTAGGTCAGCTGATGGTCAGCTAAAGCTCG, the PBM binding z-score was -0.292.
In turn, ACTAGTTCGTCAGCTGAGGTCACACACAATTCGG gave a PBM binding z-score of 0.594.
Take CCTACTGGGCCAAGAAAGGTCATTGATTCAGTGA: the PBM binding z-score turned out to be 0.919.
Same read-out and setting: next, TCTGCTAGGACAGTTGGTCAGCTAACGAGCTGCC: 0.654.

A further experiment relates to PPARg:RXRa 90nM:30nM, anti-RXR (NR concentration 90 nM, RXRa partner concentration 30 nM). Described as above. An outline of the steps: as §1
In the case of CCTAGCAGGCCAGGGTCACACAAGCATTTCGCTT, the PBM binding z-score was 1.59.
ATATGTAGGTTATGGGGTCATTCAGTTTGCGCAT yielded a PBM binding z-score of 7.31.
As to ACTATTACTTGAGACGAGGGCAACCGATAGGTTG, the PBM binding z-score worked out at 0.266.
CCTACTGGGCCATCAAGTCATTGATATCAACGTT yielded a PBM binding z-score of 0.805.
For TCATAAAGGTAAAGGTGAAAGTCGAACGATATGA, the PBM binding z-score came out at 5.53.
The sequence TCTGCTAGTTCAGTTGGTCAGCTAACGAGCTGCC gave a PBM binding z-score of 0.794.
Sequence TCATATATGTAAACAGGTGAAAGTCCGTAAGTTA displayed a PBM binding z-score of 3.19.
Sequence ATTTCTAGGTAACCAAGTTCAGTGAATGCCGAAC returned a PBM binding z-score of 1.38.
Turning to ACTAGTTGGTCAGCTGACGTCACACACAATTCGG, the PBM binding z-score was -0.0611.
On the same count and under the same terms, next, ACAGAAAGGTGAGTGAAGGTAACTCAGCTGGACG: 0.656; TCTAGTTGGTCACGGAGCTCACACACGACGGGTA: 2.33; ATCTCTAGGTAACCATGTTCAGTGAATGCCGAAC: 0.484.
Sequence AGTCAAAGTTCATCTAGGAAACGTAAGATATGCT displayed a PBM binding z-score of 5.16.
TCTATTAGTTGAAGGGCAACCGCCGAGTCCGTTT: the PBM binding z-score amounted to 2.91.
The sequence TCAGATAGGTAAACAGGTGAAAGTCCGTAAGTTA showed a PBM binding z-score of 3.81.
In turn, CCGACTGGGGCATAAGGGTACCATAAGCCAGCCC registered a PBM binding z-score of 1.18.
With ATATCTAGGTTAAGGGTCATTCAGGTTGGTTCGC, the PBM binding z-score stood at 12.4.
Consider TGTTGTAGATCAATAGAGGTTAAGAAAGTGCGCT, for which the PBM binding z-score was determined as 0.795.
CCTAGTGGGTCAAGGTCACACACGCTATAGGTAC registered a PBM binding z-score of 6.95.
ACTATGAGTTGACTTAGGGCAACCGATACGACGC registered a PBM binding z-score of 0.418.
As to GCTGCTAGGTCAATTGATGGTCAGCTAAAGCTCG, the PBM binding z-score was 1.18.
The sequence CCTACTGGGCCATTCAGAGGTCATTGGTCATATG returned a PBM binding z-score of 2.4.
In the case of TTACTAAGGTGAAAGGTCGTTGATGCACGCCTTG, the PBM binding z-score was found to be 9.29.
The same measure, in the same setting: with TCATATAAGTAAATGCTAGGTGAAAGTCCGATCT the figure was 3.6; with CGTCCAAGGTCAAAGGTCAGTGGAGAGATGACGG, 9.59.
In turn, GGAACGAGGGCAAAGTTGCTAGCATCTGTCGACG yielded a PBM binding z-score of 5.06.
In turn, CCTGCTAGGTGAATGGTCAGCTAAAGCAGCTCGC showed a PBM binding z-score of 3.81.
Still for that read-out and setting: with CGTCAAAGTTCAATTAAGGTAACGTAAAGCACGC the figure was 3.44; with ACTATTAGTTAACTTAGGGCAACCGATACGACGC, 0.282; with TCTGCTTGGTCAGTTGGTCAGCTAACGAGCTGCC, 0.933.
CCTAATGGGCCAAGGTCATTGATCAGTCAAAGCA returned a PBM binding z-score of 2.34.
ACTGGGAGGACAAAGGTCAGAGCTACGCCAGTGA displayed a PBM binding z-score of 7.48.
As for GCGACTGGGGCAAAGCAGGTTACCAAAAGGTTGG, the PBM binding z-score stood at 0.774.
The sequence TCATATAGGTAAAGGTGAAAATCGAACGATATGA had a PBM binding z-score of 4.59.
With ATCTCTAGGTAACAAGTACAGTGAAAGAGAGGAC, the PBM binding z-score turned out to be 1.02.
As to CCTCGGTGGACAGAAGGTCAGAGCTGTCCGCTTT, the PBM binding z-score came to 1.62.
GCTGCTAGGTCAGCTGATGGTCAGCTAAAGCTCG gave a PBM binding z-score of 0.544.
In the case of ACTAGTTCGTCAGCTGAGGTCACACACAATTCGG, the PBM binding z-score stood at 1.5.
For CCTACTGGGCCAAGAAAGGTCATTGATTCAGTGA, the PBM binding z-score was found to be 2.35.
For the sequence TCTGCTAGGACAGTTGGTCAGCTAACGAGCTGCC, the PBM binding z-score worked out at 0.296.
